# Experimental data as given in PubChem BioAssay (EPA / NIEHS).
# Results filed as inconclusive are left out. Where a structure was tested more than once in an assay, its records may differ in their call. Active and inactive are the calls of the source. How the source made its calls: active means hit-call score of the fitted dose curve at least 0.9, where 1 is the maximum; inconclusive means response in the unintended direction; inactive means score below 0.9.
# Molecular target: human Peroxisome Proliferator-activated Receptor alpha (PPARa), PPARA (gene 5465) (UniProt Q07869)
# Test: ATG_PPARa_TRANS: Attagene TRANS-FACTORIAL HepG2 Assay for human Peroxisome Proliferator-activated Receptor alpha (PPARa) (AID 2283001);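 on AC50: potency for gain of reporter signal over DMSO so agonist or activator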
# Method: ATG_TRANS is a cell-based, multiplexed-readout assay that uses HepG2, a human liver cell line, with measurements taken at 24 hours after chemical dosing in a 24-well plate.ATG_PPARa_TRANS is one of 30 assay component(s) measured or calculated from the ATG_TRANS assay. It is designed to make measurements of mRNA induction, a form of inducible reporter, as detected with fluorescence intensity signals by Reverse transcription polymerase chain reaction (RT-PCR) and Capillary electrophoresis technology.Data from the assay component ATG_PPARa_TRANS was analyzed into 1 assay endpoint. This assay endpoint, ATG_PPARa_TRANS, was analyzed in the positive analysis fitting direction relative to DMSO as the negative control and baseline of activity. Using a type of inducible reporter, measures of mRNA for gain-of-signal activity can be used to understand the reporter gene at the transcription factor-level as they relate to the gene PPARA. Furthermore, this assay endpoint can be referred to as a primary readout, because this assay has produced multiple assay endpoints where this one serves a reporter gene function. To generalize the intended target to other relatable targets, this assay endpoint is annotated to the nuclear receptor intended target family, where the subfamily is non-steroidal.
# Human liver HepG2 cells are transiently transfected with multiple reporter transcription units (MRTUs) in 6-well plates using FuGene 6 reagent (Roche; 3 ml FuGene/1 mg DNA). The MRTU constructs are regulated by a cis-regulating element (promoter). […] A major difference between the CIS and TRANS system is that in CIS activities of endogenous TFs are measured, whereas the TRANS assay evaluates changes in activities of exogenous, chimeric NR-Gal4 proteins. […] At the end of 24 hour incubation, total RNA was isolated using TriZol reagent (Invitrogen). The isolated RNA is then reverse-transcribed using oligo(dT) primer and Mo-MLV reverse transcriptase (Invitrogen) with DNAse I (Ambion) treatment for 30 min. The one-tenth of the produced cDNA was amplified by PCR using Taq DNA polymerase (Invitrogen) and two reporter sequence-specific primers. The PCR products were fluorescently labeled by primer extension with 6-arboxyfluorescein (6-FAM) 5'-labeled reporter sequence-specific primer (2 min at 95 C, 20 s at 68 C and 10 min at 72 C) and these products were digested with 5U of HpaI (New England Biolabs) for 2h at 37 C. The fragments were purified using Qiaquick PCR columns (Qiagen), analyzed on an ABI 3130xL genetic analyzer (Applied Biosystems) with peak positions identified by using a set of X-rhodamine (ROX)-labeled MapMarker1000 molecular weight standards (BioVentures). The raw capillary electrophoresis data was processed using Attagraph software (Attagene).
# Chain of human Peroxisome Proliferator-activated Receptor alpha (PPARa), PPARA (gene 5465) (Q07869 whole entry, looked up): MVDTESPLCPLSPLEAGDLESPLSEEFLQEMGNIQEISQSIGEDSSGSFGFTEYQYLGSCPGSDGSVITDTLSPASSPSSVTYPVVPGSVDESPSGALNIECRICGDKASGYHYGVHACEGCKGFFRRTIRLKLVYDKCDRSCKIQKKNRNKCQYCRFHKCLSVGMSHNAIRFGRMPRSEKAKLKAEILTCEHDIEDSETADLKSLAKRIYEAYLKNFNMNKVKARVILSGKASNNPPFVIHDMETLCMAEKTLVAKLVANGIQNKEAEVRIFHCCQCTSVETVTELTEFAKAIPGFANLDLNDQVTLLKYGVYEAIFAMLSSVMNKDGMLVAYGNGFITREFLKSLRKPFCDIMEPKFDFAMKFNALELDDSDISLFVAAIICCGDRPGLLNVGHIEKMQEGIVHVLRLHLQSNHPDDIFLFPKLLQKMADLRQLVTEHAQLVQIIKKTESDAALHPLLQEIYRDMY
Structure (SMILES),outcome,AC50
COc1ccc(C#N)cc1,inactive,–
NNc1nc(-c2ccc([N+](=O)[O-])cc2)cs1,inactive,–
CC(=O)CC(C)C,inactive,–
C=CC(F)(F)C(F)(F)C(F)(F)C(F)(F)F,inactive,–
Cc1ccc(C)c(S(=O)(=O)O)c1,inactive,–
CC(C)c1c(C(=O)Nc2ccccc2)c(-c2ccccc2)c(-c2ccc(F)cc2)n1CC[C@@H](O)C[C@@H](O)CC(=O)O,inactive,–
CCCCCCc1ccc(N)cc1,inactive,–
CC(O)COc1ccccc1 (stereo not given),inactive,–
Cc1cncc(C)c1,inactive,–
c1cnc2c(c1)ccc1cccnc12,inactive,28.6 µM (active)
NNC(=O)CCCCC(=O)NN,inactive,–
CCCCCCCCCCCC,inactive,–
CCCCCCCCCCCC[N+](C)(C)Cc1ccccc1,inactive,68.2 µM (active)
CCCCCCCCCCCCCCCC(=O)OC,inactive,–
O=C(F)C(F)(F)C(F)(F)C(F)(F)C(F)F,inactive,–
C=CC(=O)OCCC(F)(F)C(F)(F)C(F)(F)C(F)(F)C(F)(F)C(F)(F)C(F)(F)C(F)(F)F,inactive,–
CCOC(=O)CN[C@@H](C(=O)N1CC[C@H]1C(=O)NCc1ccc(/C(N)=N/O)cc1)C1CCCCC1,inactive,–
CNNCc1ccc(C(=O)NC(C)C)cc1,inactive,–
CCCCC(CC)C(=O)O (stereo not given),inactive,–

Structure (SMILES),outcome,AC50
OCCN1CN(CCO)CN(CCO)C1,inactive,–
C=C(c1ccc(C(=O)O)cc1)c1cc2c(cc1C)C(C)(C)CCC2(C)C,–,33.6 µM (active)
CCCCCCCCCC=CCC1CC(=O)OC1=O (stereo not given),inactive,–
O=C(c1cc(O)c(O)c(O)c1)c1ccc(O)c(O)c1O,inactive,–
CCC(C)c1nccnc1OC (stereo not given),inactive,–
Nc1ccc(O)c(C(=O)O)c1,inactive,–
C=COC(=O)C(C)(C)CCCCCC,inactive,–
O=S(=O)(O)C(F)(F)C(F)(F)C(F)(F)C(F)(F)C(F)(F)C(F)(F)C(F)(F)C(F)(F)C(F)(F)C(F)(F)F,inactive,–
COC(=O)C(F)(F)C(F)(F)C(F)(F)C(F)(F)C(F)(F)F,inactive,–
Cn1sccc1=O,inactive,–
O=C(Nc1cccc([N+](=O)[O-])c1)c1cc2ccccc2cc1O,inactive,–
O=S(=O)(O)c1ccc2cc(O)ccc2c1,inactive,–
O=C(O)C(F)(F)OC(F)(F)C(F)(F)OC(F)(F)C(F)(F)OC(F)(F)C(F)(F)C(F)(F)C(F)(F)F,inactive,24 µM (active)
O=C(NCc1ncc(C(F)(F)F)cc1Cl)c1c(Cl)cccc1Cl,inactive,–
O=C1OC(=O)C(F)(F)C1(F)F,inactive,–
O=C1c2ccc(O)c(O)c2C(=O)c2c(O)ccc(O)c21,inactive,–
CCCCCCCCCCCC(=O)NCCCN(C)C,inactive,–
c1ccc2c(c1)CCC2,inactive,–
